Source: the supplement of paper PMC11732987, “Enantioselective OTUD7B fragment discovery through chemoproteomics screening and high-throughput optimisation” (Communications Chemistry, 2025)

Tests used:
Experiment in all cases: log2 ratio of Biotin-Ahx-Ub-VS probe labelling (fragment/DMSO); higher = less target engagement (more negative = stronger competition), active = hit call of the paper (q ≤ 0.05, log2 ratio ≤ -1)
Conditions in all cases: compound concentration: 200 uM; treatment time: 3 h
USP42 = target: T1, USP42 (UniProt Q9H9J4)
T1 sequence (whole entry): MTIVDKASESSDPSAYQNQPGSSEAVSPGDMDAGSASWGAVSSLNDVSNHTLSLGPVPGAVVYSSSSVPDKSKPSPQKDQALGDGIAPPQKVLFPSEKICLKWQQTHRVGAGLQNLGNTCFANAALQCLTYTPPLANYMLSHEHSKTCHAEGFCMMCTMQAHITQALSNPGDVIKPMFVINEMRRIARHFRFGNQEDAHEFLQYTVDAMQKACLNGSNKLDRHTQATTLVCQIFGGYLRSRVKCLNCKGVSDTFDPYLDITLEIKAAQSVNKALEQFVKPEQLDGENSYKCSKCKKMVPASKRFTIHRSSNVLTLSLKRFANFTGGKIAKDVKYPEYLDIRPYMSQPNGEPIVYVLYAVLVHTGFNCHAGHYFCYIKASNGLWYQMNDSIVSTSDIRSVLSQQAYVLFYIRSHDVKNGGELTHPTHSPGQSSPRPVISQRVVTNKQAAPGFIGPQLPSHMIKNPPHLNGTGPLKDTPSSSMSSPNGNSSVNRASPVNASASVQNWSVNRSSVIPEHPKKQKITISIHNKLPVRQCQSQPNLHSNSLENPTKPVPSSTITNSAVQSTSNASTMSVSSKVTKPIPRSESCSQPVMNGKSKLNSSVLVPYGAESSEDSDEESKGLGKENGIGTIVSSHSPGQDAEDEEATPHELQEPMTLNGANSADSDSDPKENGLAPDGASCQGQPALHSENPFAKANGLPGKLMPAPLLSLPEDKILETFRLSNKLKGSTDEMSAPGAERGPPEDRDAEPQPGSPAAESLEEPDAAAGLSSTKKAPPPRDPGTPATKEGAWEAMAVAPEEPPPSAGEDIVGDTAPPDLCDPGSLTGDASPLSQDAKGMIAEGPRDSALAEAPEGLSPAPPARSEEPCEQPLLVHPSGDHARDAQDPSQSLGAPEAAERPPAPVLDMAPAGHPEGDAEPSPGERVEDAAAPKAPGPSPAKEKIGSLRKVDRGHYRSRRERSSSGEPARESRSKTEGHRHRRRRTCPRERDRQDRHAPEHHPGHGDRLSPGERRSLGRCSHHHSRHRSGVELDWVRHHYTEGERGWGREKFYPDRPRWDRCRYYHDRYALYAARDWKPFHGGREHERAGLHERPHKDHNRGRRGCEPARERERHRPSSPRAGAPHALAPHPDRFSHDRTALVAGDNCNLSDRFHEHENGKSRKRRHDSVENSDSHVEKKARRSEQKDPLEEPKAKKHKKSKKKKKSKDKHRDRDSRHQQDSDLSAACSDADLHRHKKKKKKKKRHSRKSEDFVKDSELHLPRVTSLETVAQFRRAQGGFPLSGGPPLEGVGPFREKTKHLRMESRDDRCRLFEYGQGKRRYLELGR
In short: (§1)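 Labelled DUBs from HEK293T lysate were NeutrAvidin-enriched, digested with LysC and trypsin, and run by diaPASEF LC-MS/MS. Before that, each 495 µg sample in Tris/CHAPS/IGEPAL buffer with protease inhibitors was treated in triplicate with fragment at 200 µM or vehicle for 3 h, then with Biotin-Ahx-Ub-VS at 0.5 µM final for 1 h. Values are average log2 ratios of fragment over vehicle by unpaired t-test, based on global-median-normalised Spectronaut label-free quantities from proteins with ≥2 unique peptides.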

USP46 = USP46 (UniProt P62068)
In short: as §1

USP47 = target: T2, USP47 (UniProt Q96K76)
T2 sequence (whole entry): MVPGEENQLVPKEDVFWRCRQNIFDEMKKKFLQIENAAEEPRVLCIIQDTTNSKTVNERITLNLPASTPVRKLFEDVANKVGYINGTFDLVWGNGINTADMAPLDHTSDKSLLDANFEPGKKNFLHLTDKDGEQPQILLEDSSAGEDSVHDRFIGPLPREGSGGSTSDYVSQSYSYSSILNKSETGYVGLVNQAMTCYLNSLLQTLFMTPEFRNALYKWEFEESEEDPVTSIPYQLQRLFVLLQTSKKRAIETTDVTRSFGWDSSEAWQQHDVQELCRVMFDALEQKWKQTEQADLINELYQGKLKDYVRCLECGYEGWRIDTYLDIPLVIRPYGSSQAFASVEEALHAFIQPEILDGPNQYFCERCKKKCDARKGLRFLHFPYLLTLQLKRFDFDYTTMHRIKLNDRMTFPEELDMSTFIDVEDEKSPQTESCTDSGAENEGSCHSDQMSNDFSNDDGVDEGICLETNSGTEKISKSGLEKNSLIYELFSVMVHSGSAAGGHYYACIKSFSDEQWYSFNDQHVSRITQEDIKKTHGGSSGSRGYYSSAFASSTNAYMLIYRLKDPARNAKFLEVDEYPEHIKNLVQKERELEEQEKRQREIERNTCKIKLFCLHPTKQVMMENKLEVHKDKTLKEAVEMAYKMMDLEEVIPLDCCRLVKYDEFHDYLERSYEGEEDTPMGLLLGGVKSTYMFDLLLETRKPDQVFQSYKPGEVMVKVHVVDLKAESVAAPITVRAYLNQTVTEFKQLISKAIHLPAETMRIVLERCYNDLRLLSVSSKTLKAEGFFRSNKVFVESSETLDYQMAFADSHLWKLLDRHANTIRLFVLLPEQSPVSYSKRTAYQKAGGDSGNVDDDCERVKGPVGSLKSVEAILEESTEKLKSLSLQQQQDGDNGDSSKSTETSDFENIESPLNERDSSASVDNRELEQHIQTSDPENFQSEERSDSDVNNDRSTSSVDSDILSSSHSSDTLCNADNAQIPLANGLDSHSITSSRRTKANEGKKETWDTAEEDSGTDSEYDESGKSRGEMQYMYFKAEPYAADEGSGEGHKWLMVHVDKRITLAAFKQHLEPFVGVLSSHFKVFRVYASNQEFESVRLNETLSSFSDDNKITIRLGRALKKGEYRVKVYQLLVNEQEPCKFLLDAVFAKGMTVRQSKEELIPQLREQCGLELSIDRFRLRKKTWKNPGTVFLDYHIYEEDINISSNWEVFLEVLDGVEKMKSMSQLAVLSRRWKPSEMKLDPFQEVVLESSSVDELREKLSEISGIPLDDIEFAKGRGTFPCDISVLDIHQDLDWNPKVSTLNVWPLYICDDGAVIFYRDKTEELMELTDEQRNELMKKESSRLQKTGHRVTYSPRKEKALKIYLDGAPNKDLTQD
In short: as §1

USP48 = target: T3, USP48 (UniProt Q86UV5)
T3 sequence (whole entry): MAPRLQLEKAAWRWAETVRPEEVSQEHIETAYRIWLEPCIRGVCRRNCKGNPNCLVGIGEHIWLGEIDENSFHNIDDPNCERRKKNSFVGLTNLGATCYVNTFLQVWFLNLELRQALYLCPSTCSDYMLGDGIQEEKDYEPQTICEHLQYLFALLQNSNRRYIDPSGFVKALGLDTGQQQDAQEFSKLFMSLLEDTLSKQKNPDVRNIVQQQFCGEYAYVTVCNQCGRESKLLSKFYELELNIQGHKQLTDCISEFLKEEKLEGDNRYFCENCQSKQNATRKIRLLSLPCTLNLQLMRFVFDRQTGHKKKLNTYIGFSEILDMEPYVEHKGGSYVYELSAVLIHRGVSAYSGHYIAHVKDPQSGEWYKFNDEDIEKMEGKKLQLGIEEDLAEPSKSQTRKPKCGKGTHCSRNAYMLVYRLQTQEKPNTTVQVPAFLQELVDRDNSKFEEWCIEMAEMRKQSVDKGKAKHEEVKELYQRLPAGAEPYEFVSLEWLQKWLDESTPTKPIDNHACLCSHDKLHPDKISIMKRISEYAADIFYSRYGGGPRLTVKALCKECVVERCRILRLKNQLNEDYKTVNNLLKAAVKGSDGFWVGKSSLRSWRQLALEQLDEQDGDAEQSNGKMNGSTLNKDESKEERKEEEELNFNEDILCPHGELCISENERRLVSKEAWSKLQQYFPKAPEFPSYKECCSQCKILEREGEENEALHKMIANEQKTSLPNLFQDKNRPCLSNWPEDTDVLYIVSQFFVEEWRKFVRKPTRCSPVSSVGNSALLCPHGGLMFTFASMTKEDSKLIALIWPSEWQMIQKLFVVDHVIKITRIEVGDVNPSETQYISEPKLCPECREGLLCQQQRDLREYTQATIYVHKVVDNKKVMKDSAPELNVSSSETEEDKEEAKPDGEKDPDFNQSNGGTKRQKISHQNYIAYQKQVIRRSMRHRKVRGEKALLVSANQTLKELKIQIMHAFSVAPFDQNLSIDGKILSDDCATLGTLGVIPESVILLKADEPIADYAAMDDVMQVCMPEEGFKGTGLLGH
In short: as §1

USP5 = target: T4, USP5 (UniProt P45974)
T4 sequence (whole entry): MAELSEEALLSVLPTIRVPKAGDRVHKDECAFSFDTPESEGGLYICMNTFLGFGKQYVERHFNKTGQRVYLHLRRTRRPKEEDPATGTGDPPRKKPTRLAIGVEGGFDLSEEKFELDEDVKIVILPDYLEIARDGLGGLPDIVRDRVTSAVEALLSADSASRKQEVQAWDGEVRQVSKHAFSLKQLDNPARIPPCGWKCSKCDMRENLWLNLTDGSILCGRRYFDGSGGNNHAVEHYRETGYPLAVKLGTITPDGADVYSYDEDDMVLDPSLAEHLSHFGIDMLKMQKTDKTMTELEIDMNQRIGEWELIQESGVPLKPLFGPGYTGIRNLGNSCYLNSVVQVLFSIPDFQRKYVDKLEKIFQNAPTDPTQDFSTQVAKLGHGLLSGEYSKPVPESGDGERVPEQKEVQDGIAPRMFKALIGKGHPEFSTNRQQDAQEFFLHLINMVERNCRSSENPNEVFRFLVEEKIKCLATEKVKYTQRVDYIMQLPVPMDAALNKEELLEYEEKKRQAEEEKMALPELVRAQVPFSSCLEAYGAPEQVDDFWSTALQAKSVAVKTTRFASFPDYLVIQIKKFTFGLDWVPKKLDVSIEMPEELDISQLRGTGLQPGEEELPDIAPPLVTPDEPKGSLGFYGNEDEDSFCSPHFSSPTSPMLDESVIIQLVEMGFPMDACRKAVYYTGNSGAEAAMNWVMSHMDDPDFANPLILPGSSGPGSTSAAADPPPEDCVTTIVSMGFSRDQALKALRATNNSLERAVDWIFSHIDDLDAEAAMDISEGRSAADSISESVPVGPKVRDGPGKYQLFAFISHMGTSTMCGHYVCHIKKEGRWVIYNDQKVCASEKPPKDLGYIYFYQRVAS
In short: as §1

USP54 = USP54 (UniProt Q70EL1)
In short: as §1

USP7 = USP7 (UniProt Q93009)
In short: as §1

USP8 = target: T5, USP8 (UniProt P40818)
T5 sequence (whole entry): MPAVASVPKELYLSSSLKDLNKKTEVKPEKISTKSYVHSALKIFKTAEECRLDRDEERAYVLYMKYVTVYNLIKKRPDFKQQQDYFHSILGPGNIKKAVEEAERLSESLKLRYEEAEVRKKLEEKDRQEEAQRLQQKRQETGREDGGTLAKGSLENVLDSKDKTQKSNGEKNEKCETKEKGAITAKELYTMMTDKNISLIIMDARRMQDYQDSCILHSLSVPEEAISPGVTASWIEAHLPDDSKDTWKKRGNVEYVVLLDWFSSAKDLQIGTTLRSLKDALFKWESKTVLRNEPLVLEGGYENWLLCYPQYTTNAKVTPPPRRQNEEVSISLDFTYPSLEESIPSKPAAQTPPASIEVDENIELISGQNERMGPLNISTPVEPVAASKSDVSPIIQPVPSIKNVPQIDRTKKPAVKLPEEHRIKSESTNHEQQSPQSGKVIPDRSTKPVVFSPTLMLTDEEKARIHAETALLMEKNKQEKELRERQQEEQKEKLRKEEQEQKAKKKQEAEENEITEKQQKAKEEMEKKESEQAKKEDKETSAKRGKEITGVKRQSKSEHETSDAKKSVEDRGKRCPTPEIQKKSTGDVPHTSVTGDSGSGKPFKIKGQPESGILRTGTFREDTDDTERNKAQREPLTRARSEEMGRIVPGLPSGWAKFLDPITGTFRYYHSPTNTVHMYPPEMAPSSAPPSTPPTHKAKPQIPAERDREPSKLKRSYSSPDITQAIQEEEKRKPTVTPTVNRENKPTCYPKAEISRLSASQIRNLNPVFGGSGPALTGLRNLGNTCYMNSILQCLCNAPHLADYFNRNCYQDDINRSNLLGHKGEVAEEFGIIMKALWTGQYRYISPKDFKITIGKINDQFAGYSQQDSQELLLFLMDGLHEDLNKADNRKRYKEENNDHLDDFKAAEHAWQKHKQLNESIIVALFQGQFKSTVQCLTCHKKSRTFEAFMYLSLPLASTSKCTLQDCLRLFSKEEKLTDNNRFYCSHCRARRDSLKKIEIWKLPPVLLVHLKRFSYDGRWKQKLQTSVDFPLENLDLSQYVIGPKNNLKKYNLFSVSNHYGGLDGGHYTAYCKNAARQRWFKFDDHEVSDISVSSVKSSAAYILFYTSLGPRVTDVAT
In short: as §1

USP9X = USP9X (UniProt Q93008)
In short: as §1

UniProt O00487 = target: UniProt O00487
In short: as §1

Measured: log2 ratio of Biotin-Ahx-Ub-VS probe labelling

USP7, sequence (Q93009 whole entry, looked up): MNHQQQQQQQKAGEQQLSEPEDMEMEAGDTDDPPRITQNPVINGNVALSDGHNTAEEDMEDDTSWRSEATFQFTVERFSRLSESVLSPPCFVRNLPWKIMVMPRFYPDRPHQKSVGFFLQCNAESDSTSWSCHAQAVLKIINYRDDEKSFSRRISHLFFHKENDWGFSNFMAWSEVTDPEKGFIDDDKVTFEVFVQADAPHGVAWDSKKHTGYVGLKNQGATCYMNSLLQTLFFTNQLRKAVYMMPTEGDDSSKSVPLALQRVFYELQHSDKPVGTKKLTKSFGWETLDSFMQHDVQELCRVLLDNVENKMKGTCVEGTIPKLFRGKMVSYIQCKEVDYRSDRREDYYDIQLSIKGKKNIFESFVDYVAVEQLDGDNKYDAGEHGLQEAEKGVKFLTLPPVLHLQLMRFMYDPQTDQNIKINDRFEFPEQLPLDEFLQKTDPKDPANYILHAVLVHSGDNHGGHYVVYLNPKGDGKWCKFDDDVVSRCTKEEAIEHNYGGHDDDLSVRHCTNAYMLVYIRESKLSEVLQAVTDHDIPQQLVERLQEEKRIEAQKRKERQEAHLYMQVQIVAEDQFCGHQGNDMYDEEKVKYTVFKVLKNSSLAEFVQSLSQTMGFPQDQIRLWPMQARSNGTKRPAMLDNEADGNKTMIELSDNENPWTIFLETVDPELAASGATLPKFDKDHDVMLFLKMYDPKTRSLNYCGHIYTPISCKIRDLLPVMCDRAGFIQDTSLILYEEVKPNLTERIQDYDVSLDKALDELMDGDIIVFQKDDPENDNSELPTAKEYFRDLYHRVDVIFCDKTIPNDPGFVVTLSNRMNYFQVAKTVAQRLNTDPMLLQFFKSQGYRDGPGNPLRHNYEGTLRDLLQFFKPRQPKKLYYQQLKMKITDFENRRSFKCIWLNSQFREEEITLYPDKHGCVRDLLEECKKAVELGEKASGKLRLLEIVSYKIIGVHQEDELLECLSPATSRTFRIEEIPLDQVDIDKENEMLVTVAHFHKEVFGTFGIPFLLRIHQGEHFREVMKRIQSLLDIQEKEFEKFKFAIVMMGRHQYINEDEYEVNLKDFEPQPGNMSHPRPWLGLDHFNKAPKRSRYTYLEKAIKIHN
UniProt O00487, sequence (O00487 whole entry): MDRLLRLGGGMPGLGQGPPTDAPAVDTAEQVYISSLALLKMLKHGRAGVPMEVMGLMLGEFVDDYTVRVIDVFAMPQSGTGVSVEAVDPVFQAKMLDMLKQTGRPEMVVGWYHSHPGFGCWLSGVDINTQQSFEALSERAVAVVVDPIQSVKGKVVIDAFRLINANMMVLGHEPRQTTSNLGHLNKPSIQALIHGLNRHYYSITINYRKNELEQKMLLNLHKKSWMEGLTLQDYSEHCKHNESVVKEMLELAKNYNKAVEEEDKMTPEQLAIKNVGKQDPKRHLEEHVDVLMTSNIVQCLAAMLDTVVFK
USP54, sequence (Q70EL1 whole entry): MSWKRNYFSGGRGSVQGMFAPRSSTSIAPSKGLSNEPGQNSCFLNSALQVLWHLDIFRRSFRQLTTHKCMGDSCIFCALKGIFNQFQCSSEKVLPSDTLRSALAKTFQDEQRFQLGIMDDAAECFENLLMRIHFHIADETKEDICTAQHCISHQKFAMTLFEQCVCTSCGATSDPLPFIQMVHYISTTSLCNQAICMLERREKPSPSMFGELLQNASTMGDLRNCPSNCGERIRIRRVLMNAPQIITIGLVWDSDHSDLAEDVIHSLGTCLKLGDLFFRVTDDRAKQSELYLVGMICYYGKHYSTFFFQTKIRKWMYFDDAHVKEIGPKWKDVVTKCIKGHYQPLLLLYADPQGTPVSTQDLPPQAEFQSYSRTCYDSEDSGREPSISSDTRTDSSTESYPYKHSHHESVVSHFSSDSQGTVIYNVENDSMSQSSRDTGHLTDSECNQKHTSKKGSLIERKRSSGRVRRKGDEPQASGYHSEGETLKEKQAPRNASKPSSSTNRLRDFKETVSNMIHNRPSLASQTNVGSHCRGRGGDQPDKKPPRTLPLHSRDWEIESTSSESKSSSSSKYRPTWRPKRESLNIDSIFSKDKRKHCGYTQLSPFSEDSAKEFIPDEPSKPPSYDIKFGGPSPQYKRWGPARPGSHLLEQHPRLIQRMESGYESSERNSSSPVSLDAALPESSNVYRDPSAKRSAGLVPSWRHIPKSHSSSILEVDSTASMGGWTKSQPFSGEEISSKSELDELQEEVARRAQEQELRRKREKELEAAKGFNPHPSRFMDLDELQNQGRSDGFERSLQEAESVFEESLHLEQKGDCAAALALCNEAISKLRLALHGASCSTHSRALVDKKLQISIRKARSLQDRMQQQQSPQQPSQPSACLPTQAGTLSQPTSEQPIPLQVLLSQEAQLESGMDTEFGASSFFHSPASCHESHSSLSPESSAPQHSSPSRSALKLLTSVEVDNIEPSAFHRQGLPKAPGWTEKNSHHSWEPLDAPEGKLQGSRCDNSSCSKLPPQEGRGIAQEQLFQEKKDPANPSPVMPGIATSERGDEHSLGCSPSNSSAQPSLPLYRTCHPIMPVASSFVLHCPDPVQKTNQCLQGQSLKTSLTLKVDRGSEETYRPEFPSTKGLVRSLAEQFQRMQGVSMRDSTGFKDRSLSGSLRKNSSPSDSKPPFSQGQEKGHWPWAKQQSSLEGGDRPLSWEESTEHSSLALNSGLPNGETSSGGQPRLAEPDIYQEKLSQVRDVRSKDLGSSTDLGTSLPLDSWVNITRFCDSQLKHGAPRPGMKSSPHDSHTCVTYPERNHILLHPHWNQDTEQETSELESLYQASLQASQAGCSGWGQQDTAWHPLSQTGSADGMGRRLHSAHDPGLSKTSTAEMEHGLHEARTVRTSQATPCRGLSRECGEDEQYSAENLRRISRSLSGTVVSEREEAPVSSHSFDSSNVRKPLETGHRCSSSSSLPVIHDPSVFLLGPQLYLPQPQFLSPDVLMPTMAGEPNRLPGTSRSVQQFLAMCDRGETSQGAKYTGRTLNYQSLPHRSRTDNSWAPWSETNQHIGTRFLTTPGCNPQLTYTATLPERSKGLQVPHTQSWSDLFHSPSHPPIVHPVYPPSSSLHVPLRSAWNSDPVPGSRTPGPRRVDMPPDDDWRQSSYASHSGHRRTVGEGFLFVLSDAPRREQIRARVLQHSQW
USP46, sequence (P62068 whole entry): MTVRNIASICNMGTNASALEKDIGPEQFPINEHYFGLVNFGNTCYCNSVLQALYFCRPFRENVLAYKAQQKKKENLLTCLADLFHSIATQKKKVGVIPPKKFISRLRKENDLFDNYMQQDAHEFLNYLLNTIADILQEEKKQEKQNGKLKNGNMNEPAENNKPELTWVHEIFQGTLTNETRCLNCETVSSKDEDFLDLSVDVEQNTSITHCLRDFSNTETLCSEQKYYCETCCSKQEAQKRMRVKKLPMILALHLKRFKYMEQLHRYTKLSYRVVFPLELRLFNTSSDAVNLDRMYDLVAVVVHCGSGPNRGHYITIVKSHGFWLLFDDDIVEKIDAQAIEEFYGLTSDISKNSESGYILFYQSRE

O=C(CCl)N1CCOCC1C1CC1 (stereo not given)
inactive: USP42 -0.112 | USP46 0.00778 | USP47 -0.0311 | USP48 0.0155 | USP5 0.147 | USP54 0.967 | USP7 -0.145 | USP8 -0.168 | USP9X -0.18 | UniProt O00487 -0.226
